Shiga toxin inh: inhibitors of Shiga toxin in Vero cells | Vero cells, Shiga toxin protein synthesis inhibition reporter | inhibition, % at 38.7 µM | 290,000 compounds, 9.2% hits; in the data active means inhibition mostly above about 28%, no sharp cut-off; inactive means mostly below about 43%; further: 0% is about no effect
AMA1 RON2 block: disrupts binding of P. falciparum AMA1 to RON2. AlphaScreen AMA1-biotinylated RON2 peptide binding. Potency, µM (doses to about 58.2 µM), without a hit: top-dose activity change, negative = inhibition, actives largely listed as inhibitors. 360,000 compounds, 0.2% hits. AID 720542;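 further: potency means the concentration at half of the fitted maximal effect; 0% = vehicle wells and -100% = peptide control; nearly all actives have a fitted effect of over 45% in size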
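AMA1 (3D7) with his tag at 25 nM final met compounds first, then biotinylated RON2 peptide at 25 nM; detection used donor plus acceptor beads, 10 µg/mL apiece, read by AlphaScreen after 30 min at room temperature.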
Cycloheximide cs: counter-screen hit for Shiga toxin inhibitors, cycloheximide. max response, %. 300,000 compounds, 12% hits. cell reporter, cycloheximide protein synthesis inhibition counterscreen. AID 2314; in the data active means max response mostly above about 13%, no sharp cut-off; inactive means mostly below about 14%; further: read at 38.3 µM for the half of the compounds with a filed dose; 0% is about no effect
SARS PLpro yeast: inhibitors of SARS-CoV papain-like protease in yeast; S. cerevisiae expressing SARS-CoV PLpro, growth rescue; 330,000 compounds, 0.19% hits; Potency, µM (highest dose often 32.9 µM), for the others: at the top dose activity, positive = growth rescue, actives largely listed as activators; calls by dose curve; further: potency means the concentration at half of the fitted maximal effect; 0% is about no effect; nearly all actives have a fitted effect of over 55% in size
Pf growth 48h: P. falciparum growth inhibition at 48 hours (one generation); P. falciparum luciferase growth in erythrocytes, 48 h; Potency, µM (highest dose often 28.7 µM), for the others: top-dose activity change, negative = inhibition, actives largely listed as inhibitors; 310,000 compounds, 5.9% hits; AID 504832; further: potency means the concentration at half of the fitted maximal effect; on the % scale 0 is the no-effect control and ±100 the full control effect
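Luciferase-expressing P. falciparum in infected erythrocytes (2% hematocrit, 0.1% parasitemia final) in RPMI 1640/0.5% Albumax were exposed to compound for 48 hours at 37 C, 5% CO2; growth read as luminescence.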
Pf growth 96h: inhibits malaria parasite growth, 96 h | P. falciparum luciferase reporter growth, 96 h | Potency, µM (doses to about 28.7 µM), inactives show at the highest dose activity change, negative = inhibition, most hits filed as inhibitors | 320,000 compounds, 6.9% hits | AID 504834; further: potency means the concentration at half of the fitted maximal effect; on the % scale 0 is the no-effect control and ±100 the full control effect
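Readout is luminescence from an integrated firefly luciferase in P. falciparum. Red cells, 2% hematocrit and 0.05% parasitemia final, were cultured with compound through two parasite generations (96 hours) at 37 C, 5% CO2.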
Starred values were filed as active, the others as inactive; ? = inconclusive; . = no result given; [ ] = remark or other dose. Most compounds without a hit are left out; they make up all but 19% or so of the library. Unless noted, the call rests on the fitted dose curve; in most records, active means well fitted curve in the direction sought with a large enough effect; inconclusive means small, poorly fitted or top-dose-only effect, or another doubt; inactive means no such curve, though single readings can be large; an effect the other way counts as inactive or inconclusive.

SMILES	Shiga toxin inh	AMA1 RON2 block	Cycloheximide cs	SARS PLpro yeast	Pf growth 48h	Pf growth 96h
CCOC(=O)N1CCN(C(=O)CN(C2CCCCC2)S(=O)(=O)c2ccc(C)cc2)CC1	9	2%	3	-1%	10µM*	-4%
Cc1nc(CSc2ccc(Cl)cc2)cc(N2CCOCC2)n1	-2	-2%	10	-5%	4%	7.4µM*
O=C(c1cnn(C(=O)CN2CCCC2=O)c1)c1ccccc1O	.	25%[11.6 µM]	.	-11%	32%	-10%
Brc1ccc(-c2csc(NNC3=NCCCCC3)n2)cc1	42	-4%	25*	-20%	10µM*	?
CCn1c(O)c(N=NC(=S)NCC2CCCO2)c2ccccc21 (stereo not given)	-9	38%	1	0%	-29%	?
Cc1cc(C)n2nc(SCc3ccccc3F)nc2n1	16	0%	-1	-2%	-1%[0.00184 µM]	38%
CCO[C@@H]1OC(C(=O)Nc2ccccc2)=C[C@H](c2csc3ccccc23)[C@H]1CCCO	20	4%	-2	1%	7.4µM*	?
O=C(Nc1ccc(-c2nc3ccccc3[nH]2)cc1)c1cccc(N2C(=O)CCC2=O)c1	13	-6%[2.32 µM]	-1	-6%	-1%	1%
CCOC(=O)C1C2C=CC3(CN(C4CCCC4)C(=O)C13)O2 (stereo not given)	-17	-5%	5	-1%	7%	9%
COc1ccccc1N1CCN(Cc2cc(=O)c(OCC(=O)Nc3ccccc3)co2)CC1	.	5%	.	7%	9.3µM*	-6%
COc1ccc(-n2ncc(C(C)NS(=O)(=O)c3ccc(C)s3)c2C)cc1 (stereo not given)	14	-8%	-3	1%	7%	8.3µM*
CC(C)OC(=O)c1ccc(NC(=O)Cn2c(-c3nonc3N)nc3ccccc32)cc1	-5	-8%	-2	9%	10µM*	8.3µM*
O=S(=O)(NC1CCC(CNS(=O)(=O)c2c(F)cccc2F)CC1)c1ccc2c(c1)OCCO2 (stereo not given)	.	.	.	6%	-24%	0%
Cc1ccc(NC(=O)c2ccc(NCCCN3CCC(C)CC3)c([N+](=O)[O-])c2)cc1F	-13	-12%	3	-2%	1.2µM*	-23%
Cc1ccc(Nc2nc3ccccc3s2)c(C)c1	94*	-22%	47*	2%	265%	186%
COCCN(C(C)=O)c1nnc(-c2ccccn2)s1	39	28%	18*	-3%	55%	.
CC(C)(CC(=O)O)CC(=O)N1CCCN(c2nc3ccc(Cl)cc3s2)CC1	67*	-8%	16*	4%	6%	1%
O=C(CCNC(=O)c1ccccc1Cl)Nc1ccc2c(c1)OCCO2	.	6%	.	.	.	.
COc1ccc(NC(=O)CSc2nnc3n2CCCCC3)cc1S(=O)(=O)N(C)C	.	-10%	.	.	.	.
COc1ccc2nc(NC(=O)CSc3nc(SC)ns3)sc2c1	72*	7%	47*	8%	48%	-10%
COc1cc(/C=N/n2cnnc2)ccc1OCc1ccccc1	22	3%	22*	-9%	-12%	0%
COc1ccc(Nc2nc(-c3ccccc3)nc3ccccc23)c(OC)c1	13	52%	-1	-3%	?	?
FC(F)(F)c1cnc(-c2cnc3c(-c4ccc(Cl)cc4)cnn3c2)c(Cl)c1	14	4%	-2	-1%	-5%	18%
CCOc1nc(Nc2ccc(OC)c(Cl)c2)nc(N2CCN(c3ccc(OC)cc3)CC2)n1	29	?	0	17%	.	?
COC(=O)c1cccc(NC(=O)/C=C/c2cccc([N+](=O)[O-])c2)c1	52	5%	15*	1%	74%	346%
SMILES	Shiga toxin inh	AMA1 RON2 block	Cycloheximide cs	SARS PLpro yeast	Pf growth 48h	Pf growth 96h
FC(F)(F)c1cnc(C(c2ccccc2)c2ncn[nH]2)c(Cl)c1 (stereo not given)	-8	-16%	-2	0%	-4%	35%
Cc1ccc(C(=O)COc2ncnc3cc(Cl)ccc23)cc1	16	-2%	-2	1%	?	45%
O=C(/C=C/c1ccc([N+](=O)[O-])s1)N1CCCC1	10	-1%	-2	-7%	13µM*	10µM*
O=C(Nc1cc2c(cc1C(=O)O)OCCCO2)c1ccc(C(F)(F)F)cc1	76*	-19%	44*	0%	118%	196%
O=c1cc(NCc2ccccc2)nc2n1CCCS2	-17	1%	-5	4%	?	?
CCN(CC)CCOC(=O)c1ccc(N/C=C(/C#N)c2nc(-c3ccc4c(c3)OCO4)cs2)cc1	25	?	31*	3%	1µM*	1.3µM*
Cc1ccccc1NC(=O)CN1C(=O)NC(C)(CCc2ccccc2)C1=O (stereo not given)	-3	-4%	16	1%	13µM*	-22%
CC(C)(C)c1[nH]nc2c1C(c1ccsc1)C(C#N)=C(N)O2 (stereo not given)	26	-1%	10	1%	48%	-19%
O=[N+]([O-])c1cc(-c2cnc3ccccc3n2)ccc1Oc1ccc(F)cc1	81*	-8%	53*	-1%	14%	67%
COc1ccc(C2NC(C(=O)O)Cc3c2[nH]c2ccccc32)cc1CN1CCN(c2ccc(F)cc2)CC1 (stereo not given)	-3	33%	-3	0%	10µM*	?
O=C(Nc1ncc2c(n1)-c1ccccc1CC2)c1ccccc1	63*	-12%	20*	-9%	31%	49%
Cc1ccc(N=Cc2c(O)n(-c3ccc4c(c3)OCO4)c(=O)c3ccccc23)cc1	-10	1%	-3	-9%	.	8.3µM*
O=C(Nc1ccc(N2CCCCC2)cc1)c1ccc([N+](=O)[O-])o1	104*	-27%	35*	-5%	-23%	?
Cc1sc2ncnc(Sc3ccccc3C(=O)O)c2c1C	1	30%	-2	-1%	-2%	-1%
COc1ccc(N(C(=O)c2snc(C(N)=O)c2N)C(C(=O)NCc2ccccc2)c2ccc(F)cc2)c(OC)c1 (stereo not given)	-5	-15%	-1	5%	10µM*	25%
COC(=O)[C@]1(C)N[C@H](c2ccc(SC3CCCCC3)c(OC)c2)[C@@H]2C(=O)N(C)C(=O)[C@@H]21	.	-9%	.	3%	?	?
CC(=O)C1C(c2ccc(Br)cc2)C2C(C)=NN=C2CC1(C)O (stereo not given)	-4	-5%	-3	-6%	-13%	-16%
O=C(N/N=C1\CCCc2ccccc21)c1cccc(Br)c1	59*	47%	38*	-4%	66%	7%
CC(C(=O)NCc1ccco1)n1ccc2cc(S(=O)(=O)N3CCCCC3)ccc21 (stereo not given)	10	0%	6	29%	?	?
Cn1c(=O)n(C)c2cc(NC(=O)COc3ccc(Cl)cc3)ccc21	11	-8%	1	-4%	-9%	?

Compound activity as filed in PubChem.
